# According to PubChem BioAssay:
# Values without a mark were called inactive. No rule for the calls is given here. Where a SMILES comes first, the peptide text is derived from it. The star is where a group is joined. Cbz = O=C(OCc1ccccc1)*
# System: Aerobactin synthetase IucA (Klebsiella pneumoniae, hypervirulent)
# Assay: IucA enzyme inhibition, biochemical, LOPAC library, absorbance readout (AID 1346212);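 also: 100% = no compound wells and 0% = no enzyme wells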
# Settings: IucA enzyme assay, absorbance (OD) readout; hits give low values;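 tested at 8 µM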
row,SMILES,remaining activity [%]
1,NC(=O)OCC(COC(N)=O)c1ccccc1,100
2,O=C(Nc1ccccc1)c1cc([N+](=O)[O-])ccc1Cl,115
3,O=C(O)c1cc(=O)cc(C(=O)O)[nH]1,122
4,CCOC(=O)c1ncn2c1CN(C)C(=O)c1cc(F)ccc1-2,100
5,O=C(Cc1ccc(Cl)c(Cl)c1)OCCN1CCCC1,117
6,C#C[C@]1(O)CC[C@H]2[C@@H]3CCC4=Cc5nc6nc7ccccc7n6cc5C[C@]4(C)[C@H]3CC[C@@]21C,123
7,O=c1c2ccccc2nc2n1CCc1c-2[nH]c2ccccc12,82.9
8,NC(=Nc1ccccc1)NC(=O)c1nc(Cl)c(N)nc1N,105
9,C[C@]12C=CC(=O)C=C1CC[C@H]1[C@@H]3C[C@@H](O)[C@](O)(C(=O)CO)[C@@]3(C)C[C@H](O)[C@@]12F,110
10,COC1=C(OC)C(=O)c2ccccc2C1=O,109
11,CC(C)[C@H](NC(=O)OCc1ccccc1)C(=O)N[C@H](C=O)Cc1ccccc1 (Cbz-Val-Phe-aldehyde),106
12,Ic1ccc(N2CCN(Cc3c[nH]c4ncccc34)CC2)cc1,115
13,CCC(=O)N1CCN(C(=O)c2ccccc2)CC1,122
14,CC[n+]1c(/C=C/C=C2/N(C)c3ccccc3C2(C)C)sc2ccccc21,93.2
15,CCCCCCC(=O)OC1CC(C)(C)NC(C)(C)C1,109
16,O=C(c1ccc2c(c1)OCCO2)N1CCCCC1,87.4
17,CN1CCC(=C2c3ccccc3C=Cc3ccccc32)CC1,123
18,Nc1nc2c(ncn2COC(CO)CO)c(=O)[nH]1,111
19,CC(=O)c1ccc(S(=O)(=O)NC(=O)NC2CCCCC2)cc1,127
20,CC(C)NC[C@H](O)COc1ccc(CC(N)=O)cc1,115

row,SMILES,remaining activity [%]
1,O=c1[nH]c2ccccc2c2ccccc12,97.7
2,O=C(NCCNCC(O)COc1ccc(O)cc1)N1CCOCC1 (centres undefined),118
3,O=C(O)Cc1c[nH]c2ccc(O)cc12,101
4,COC(=O)c1c(-c2cc(OC)c(OC)c(OC)c2)c2ccc(OCc3ccccn3)cc2c(=O)n1-c1ccc(N)cc1,86.8
5,C#CCN1C(C)=C(C(=O)OC)C(c2cccc([N+](=O)[O-])c2)C(C(=O)OCC)=C1C (centres undefined),112
6,COc1nc(C)nc(Cl)c1NC1=NCCN1,119
7,CC(C)Cc1ccc([C@H](C)C(=O)O)cc1,111
8,C[C@@H](N)C1CCC(C(=O)Nc2ccncc2)CC1 (some centres undefined),107
9,C[C@]12C[C@H](O)[C@H]3[C@@H](CCC4=CC(=O)CC[C@@]43C)[C@@H]1CC[C@@H]2C(=O)CO,110
10,Nc1nnc(-c2cccc(Cl)c2Cl)c(N)n1,114
11,Cc1nc2c([nH]1)c(=O)n(C)c(=O)n2Cc1ccco1,99.1
12,CN=C(NC#N)Nc1ccc(C2=NNC(=O)CC2C)cc1 (centres undefined),104
13,C[C@]12CCC(=O)C=C1CC[C@@H]1[C@@H]2[C@@H](O)C[C@@]2(C)[C@H]1CC[C@]2(O)C(=O)CO,104
14,CN(C)CCCO[C@@H]1[C@H]2OC(C)(C)O[C@H]2O[C@@H]1[C@H](O)CO,113
15,Nc1nc(Cl)nc2c1ncn2[C@@H]1O[C@H](CO)[C@@H](O)[C@H]1O,115
16,CC1=C(CC(=O)O)c2cc(F)ccc2/C1=C\c1ccc(S(C)(=O)=O)cc1,93.6
17,CNCCC(Oc1ccccc1C)c1ccccc1 (centres undefined),102
18,CCC(C)N(C)C(=O)c1cc2ccccc2c(-c2ccccc2Cl)n1 (centres undefined),116
19,CCCCNc1c(C(=O)OCC)c(C)nc2c1cnn2CC,121
